MCF10A rerep = A quantitative high throughput screen for small molecules that induce DNA re-replication in MCF 10a normal breast cells. MCF 10A DNA re-replication, Hoechst nuclear intensity, 48 h. Potency, µM (top dose mostly 46.1 µM), for the others: at the highest dose activity, positive = re-replication, hits mostly activators. hit rate 2.9% among 350,000. AID 624296, 2012; note: % of control where 0% means no effect; nearly all actives have a fitted effect of over 50% in size
ALOX12 inh = Primary qHTS assay for inhibitors of human arachidonate 12S-lipoxygenase (ALOX12): Round 2; purified 12hLO, xylenol orange hydroperoxide absorbance; Potency, µM (series often up to 108 µM), inactives show top-dose activity change, negative = inhibition, actives largely listed as inhibitors; hit rate 1.1% among 580,000; note: % is set by controls: 0 for no effect and ±100 for the full control effect
Target sequence (P18054 whole entry, looked up): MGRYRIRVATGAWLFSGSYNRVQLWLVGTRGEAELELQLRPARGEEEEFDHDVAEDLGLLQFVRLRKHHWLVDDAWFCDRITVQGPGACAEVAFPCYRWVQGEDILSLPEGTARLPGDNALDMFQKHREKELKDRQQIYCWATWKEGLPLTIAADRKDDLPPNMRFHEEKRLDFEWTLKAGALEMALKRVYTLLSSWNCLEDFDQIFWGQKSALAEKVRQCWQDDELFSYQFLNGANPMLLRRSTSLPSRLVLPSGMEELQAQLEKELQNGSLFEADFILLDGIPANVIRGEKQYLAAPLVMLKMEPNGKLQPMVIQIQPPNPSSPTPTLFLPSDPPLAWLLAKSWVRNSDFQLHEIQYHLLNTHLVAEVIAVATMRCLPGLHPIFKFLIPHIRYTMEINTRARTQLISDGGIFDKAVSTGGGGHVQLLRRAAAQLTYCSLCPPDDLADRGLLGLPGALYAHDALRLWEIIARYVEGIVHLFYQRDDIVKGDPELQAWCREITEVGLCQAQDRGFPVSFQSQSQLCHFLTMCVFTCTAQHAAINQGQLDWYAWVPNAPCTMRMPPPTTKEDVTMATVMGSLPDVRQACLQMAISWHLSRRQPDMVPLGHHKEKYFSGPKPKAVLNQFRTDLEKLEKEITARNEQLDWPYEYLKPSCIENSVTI
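Purified human 12hLO (150 nM final) in 25 mM Hepes, 0.01% Triton X-100, pH 7.0 was preincubated 15 min at room temperature with compound. Then 40 uM arachidonic acid was added, 30 min. Hydroperoxide was read by Fe-XO absorbance ratio 573/405 nm.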
KB-3-1 cytotox = qHTS assay for MDR1-selective chemotherapeutics: Primary screen using the parental adenocarcinoma cell KB-3-1 | KB-3-1 viability, CellTiter-Glo ATP luminescence, 72 h | Potency, µM (series often up to 46.1 µM), usual class: cytotoxic | hit rate 1.4% among 400,000; note: % is set by controls: 0 for no effect and ±100 for the full control effect; nearly all actives have a fitted effect of over 60% in size
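Cytotoxicity measured as CellTiter-Glo luminescence after 72 h at 37 C. Compound titrations were pinned onto drug-naive KB-3-1 parental adenocarcinoma cells grown in DMEM with 10% FBS, and normalized data fitted to concentration-response curves.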
KB-V1 cytotox = qHTS assay for MDR1-selective chemotherapeutics: Primary screen using the drug-selected MDR subline cells KB-V1; KB-V1 MDR cells viability, CellTiter-Glo, 72 h; Potency, µM (top dose mostly 46.1 µM), usual class: cytotoxic; hit rate 3.4% among 400,000; note: % is set by controls: 0 for no effect and ±100 for the full control effect; nearly all actives have a fitted effect of over 60% in size
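Readout: CellTiter-Glo luminescence, 10 min after addition. Cells: KB-V1 MDR subline, 72 h at 37 degrees C with compound. Analysis: corrected, normalized data fitted to concentration-effect curves.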
SW480 rerep = A quantitative high throughput screen for small molecules that induce DNA re-replication in SW480 colon adenocarcinoma cells; SW480 DNA re-replication, Hoechst DNA content imaging, 48 h; Potency, µM (highest dose often 46.1 µM), for the others: at the top dose re-replication activation, actives largely listed as activators; hit rate 1.8% among 340,000; note: % of control where 0% means no effect; nearly all actives have a fitted effect of over 55% in size
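Compounds, transferred as 23 nL by pin tool, were incubated with cells for 48 hr; DNA content per nucleus was then quantified by Hoechst staining and fluorescence plate imaging.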
PINK1 expr mod = A Quantitative High throughput Screen to Identify Chemical Modulators of PINK1 Expression | PINK1 immunofluorescence, high-content cytometry, 24 h | hit rate 0.2% among 410,000 | AID 624263, 2012 | Potency, µM (series often up to 76.6 µM), for inactives: at the highest dose activation (PINK1 increase), hits mostly activators; active = well fitted activation curve with a large enough effect; inconclusive = small, poorly fitted or top-dose-only effect; cell line not stated here; note: % of control where 0% means no effect; nearly all actives have a fitted effect of over 65% in size
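PINK1 protein, normally rapidly degraded, was detected by immunofluorescence after 24 hour compound treatment of a stable cell line. Titration data (5 concentrations) came from laser-scanning cytometry, with CCCP-treated wells as controls.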
Numbers without * were called inactive; i = inactive; ? = inconclusive; nt = not tested or not shown; [ ] = another dose, or the depositor's remark. Only some compounds are listed: those with a hit (about 5.8% of all), similar ones and a draw of the others. Unless noted, calls come from the whole dose curve; as a rule, active = well fitted curve in the direction sought with a large enough effect; inconclusive = small, poorly fitted or top-dose-only effect, or another doubt; inactive = no such curve, though single readings can be large; an effect the other way counts as inactive or inconclusive. Potency is the fitted concentration of half-maximal effect.

SMILES	MCF10A rerep	ALOX12 inh	KB-3-1 cytotox	KB-V1 cytotox	SW480 rerep	PINK1 expr mod
O=C1CSc2ccc(C(=O)OCc3cc(-c4ccc(Cl)cc4)no3)cc2N1	nt	-7.5%	nt	nt	nt	nt
C/C(=N\NC(=O)c1ccccc1O)c1c(O)cc(C)oc1=O	?	27.2%	i	?	5.8µM*	-0.9%[38.3 µM]
COC(=O)c1ccc(NC(=O)COc2ccc3c(c2)OCO3)cc1	-1.2%	-2.4%	i	i	0.411µM*	0.9%
CC[C@]1(O)C[C@@H]2CN(CCc3c([nH]c4ccccc34)[C@@](C(=O)OC)(c3cc4c(cc3OC)N(C)C3[C@]45CCN4CC=C[C@](CC)(C45)[C@@H](OC(C)=O)[C@]3(O)C(=O)OC)C2)C1 (some centres undefined)	nt	6.6%[57.4 µM]	nt	nt	nt	nt
Cc1ccc(NC(=O)C(C)OC(=O)c2csc(NCc3ccccc3)n2)cc1 (centres undefined)	nt	0.6%	nt	nt	nt	nt
CCOC(=O)C(=Cc1cc(=O)c(OC)co1)C(=O)OCC	1.64µM*	-6.9%	4.61µM*	?	?	-1.2%
Cc1c(C(=O)Nc2ccccc2N2CCN(C)CC2)oc2ccc(F)cc12	?	-4.3%	16.4µM*	?	?	0.9%
COC(=O)CCOc1ccc(S(=O)(=O)Nc2cccc(Cl)c2C)cc1	nt	6.0%	nt	nt	nt	nt
Cc1cc(C)c(CC(=O)O)c(C)c1	nt	1.58µM*	nt	nt	nt	nt
Cc1ccccc1OCCC(=O)Nc1ccccc1C(=O)N1CCCCC1	6.3%	8.1%	i	8.2µM*	-9.4%	-0.9%
COc1cc(-c2cc(C(=O)Nc3ccccc3N3CCOCC3)c3ccccc3n2)cc(OC)c1OC	?	-18.1%	i	9.2µM*	1.6%	2.5%
CCCCN(Cc1ccccc1)c1ccc(NS(=O)(=O)c2ccc(C(C)=O)cc2)cc1C(=O)O	nt	4.47µM*	nt	nt	nt	nt
Cc1cccc(CSc2ncnc3c2cnn3Cc2ccccc2)c1	?	0.0%	?	14.6µM*	12.9%	1.3%[38.3 µM]
CN(C(=O)CSc1nc2ccc(NC(=O)c3cccc(F)c3)cc2s1)c1ccccc1	nt	-7.4%	?	9.2µM*	nt	3.1%
Cc1ccccc1OCc1nnc(SCc2cc(=O)[nH]c3ccccc23)n1-c1ccccc1	?	9.0%	?	16.4µM*	?	-0.7%
C/C(=N\NC(=S)NC(C)C)c1ccc2c(c1)OCCO2	?	?	?	?	-0.7%	2.1%
COc1ccc(/C=C2/SC(=S)N(Cc3ccccc3)C2=O)cc1O	?	-9.3%	i	i	-2.0%	-1.0%
CCOc1ccc(S(=O)(=O)N/N=C2/CC(c3ccccc3)Oc3ccccc32)cc1 (centres undefined)	8.3%	?	?	18.4µM*	8.8%	-0.3%
CC(NC(=O)c1cc2ccccc2oc1=O)c1ccc(C(F)(F)F)cc1 (centres undefined)	nt	-30.1%	nt	nt	nt	nt
COc1ccccc1-c1cn[nH]c1-c1ccc(OCc2ccccc2)cc1O	23.1µM*	-4.3%	?	i	?	3.5%
CCOC(=O)CC(=O)CSc1nc(-c2cccnc2)ccc1C#N	-4.8%	1.6%[57.4 µM]	i	i	-18.4%	nt
CSc1cc(-c2ccccc2)n(C)c(=O)c1C#N	?	-2.8%	i	?	-5.0%	1.0%
COc1ccc(C(C#N)=Cc2ccc(NC(C)=O)cc2)cc1	16.4µM*	-23.8%	i	i	?	-0.9%
CC(=O)NC(c1cc(Cl)c2cccnc2c1O)C(C)C (centres undefined)	-50.6%	?	i	?	?	5.4%
O=C(Nc1ccc(NC(=O)c2cccs2)cc1)c1ccccc1	-1.1%	-9.0%	i	i	?	10.2%
SMILES	MCF10A rerep	ALOX12 inh	KB-3-1 cytotox	KB-V1 cytotox	SW480 rerep	PINK1 expr mod
COc1coc(C(O)CN)cc1=O (centres undefined)	-6.0%	3.7%	i	i	2.2%	-1.2%
CC(=O)Nc1cccc(OCC(=O)Nc2ccccc2)c1	-1.1%	2.6%	i	i	-13.9%	7.3%
COc1ccccc1-c1cnc(C(O)c2ccc(Cl)c(Cl)c2)[nH]1 (centres undefined)	nt	-18.5%	?	23.1µM*	nt	-1.0%
Clc1ccc(-c2noc(CCc3nc4ccccc4[nH]3)n2)cc1	nt	15.1%	nt	nt	nt	nt
CCOC(=O)COc1ccc2c(=O)c(-c3ccc(OC)c(OC)c3)coc2c1	nt	54.5%	nt	nt	nt	nt
CC(=O)c1ccc(S(=O)(=O)N2CCN(C(=O)COc3cccc(-n4cnnn4)c3)CC2)cc1	nt	-16.4%	nt	nt	nt	nt
CCn1nnc(NC(=O)C(C)Oc2ccc(Cl)cc2Cl)n1 (centres undefined)	1.0%	?	i	18.4µM*	-9.6%	-1.0%[38.3 µM]
COc1cccc2c(N/N=C/c3ccc(O)c(O)c3)cc(C)nc12	-2.5%	20µM*	i	i	0.1%	0.4%
CCOC(=O)c1[nH]c(CSc2nnc(-c3ccc(OC)cc3)o2)c(C(=O)OCC)c1C	16.4µM*	0.0%	i	?	9.4%	10.2%
Cc1cc(Cl)c(S(=O)(=O)N2CCCCCC2)cc1OCC(=O)NC1CCCCC1	0.1%	-3.5%	i	i	-5.6%	nt
COc1ccc(OC)c(NC(=O)c2ccccc2SC)c1	2.2%	11.0%	i	18.4µM*	-1.4%	-2.4%[38.3 µM]
CCn1c2ccccc2c2cc(NC(=O)c3ccc(=O)oc3)ccc21	16.4µM*	-11.8%	i	i	?	1.9%
CCOc1ccc(NC(=O)Cn2nnc3sc4c(c3c2=O)CC(C)(CC)OC4)cc1 (centres undefined)	nt	-9.3%	nt	nt	nt	nt
CC(=O)Nc1cccc(C(=O)/C=C/c2ccc(F)cc2)c1	9.2µM*	-23.6%	i	?	?	2.1%
Cc1cc2c(sc3ccccc32)c(C)n1	-4.4%	?	?	20.6µM*	-17.4%[9.22 µM]	-1.3%
Cc1cccc(C(=O)Nc2ccc(NC(=O)c3cccc(C)c3)cc2)c1	nt	1.5%	?	i	nt	2.4%
Cc1cccn2c(=O)c3cc(S(=O)(=O)c4ccccc4)c(=N)n(Cc4ccc(F)cc4)c3nc12	?	-22.3%	i	i	?	?

Compound activity: PubChem BioAssay, National Center for Advancing Translational Sciences (NCATS)
